Source: PubChem BioAssay
This is a sample that favours compounds with a hit; in the whole collection about 2.2% have one here.
Pin1 inh: blocks the human prolyl isomerase Pin1. Q13526. Pin1 FP peptide displacement, HiFluor488, 10 min. Potency, µM (doses to about 115 µM), without a hit: at the top dose activity, negative = inhibition, hits mostly inhibitors. actives 0.009% (n = 390,000). AID 504891; active = well fitted inhibition curve with a large enough effect in the polarisation, with a control signal flat, not every such curve was filed as active; inconclusive = small, poorly fitted or top-dose-only effect, or effect the other way, or a change in a side signal; inactive = no such curve, though single readings can be large or run the other way; the % refers to the polarisation; note: % is set by controls: 0 for no effect and ±100 for the full control effect
Target sequence (Q13526 whole entry, looked up): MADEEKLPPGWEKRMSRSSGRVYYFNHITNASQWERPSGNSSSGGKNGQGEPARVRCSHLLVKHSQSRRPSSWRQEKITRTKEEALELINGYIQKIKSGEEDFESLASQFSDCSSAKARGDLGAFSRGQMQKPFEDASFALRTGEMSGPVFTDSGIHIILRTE
Nrf2 activator: activators of Nrf2 (ARE) signaling; AREc32 ARE-luciferase reporter (MCF7-derived line), luminescence, 24 h; Potency, µM (highest dose often 46.1 µM), inactives show top-dose activation, most hits filed as activators; actives 0.31% (n = 410,000); note: % of control where 0% means no effect; nearly all actives have a fitted effect of over 65% in size
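Cells of the AREc32 ARE-luciferase line are plated in OPTI-MEM containing 5% FBS and left overnight at 37 deg C. Compounds are pinned in, incubation continues 24 hr, and firefly luciferase signal is then measured.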
A549 viability: kills or reduces viability of A549 cells in Nrf2 counter-screen; AID 504648; actives 0.16% (n = 390,000); A549 ARE-Fluc cells, CellTiter-Fluor viability, 18-24 h; Potency, µM (top dose mostly 46 µM), without a hit: top-dose activity change, negative = cytotoxicity, most hits filed as inhibitors; note: % is set by controls: 0 for no effect and ±100 for the full control effect
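A549 ARE-Fluc cells in 5% FBS OPTI-MEM, 5000 cells/well, rested 2 h then exposed to compounds in concentration-response for 18-24 h at 37 °C. Viability by CellTiter-Fluor fluorescence (Ex 405/Em 525) after 30 min; luciferase luminescence (BugLite, 15 min, RT) read afterwards.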
Nrf2 inh: Nrf2 pathway inhibition. A549 ARE-Fluc reporter, luciferase luminescence, 18-24 h. Potency, µM (doses to about 46 µM), inactives show at the highest dose activity change, negative = inhibition, actives largely listed as inhibitors. actives 2.1% (n = 360,000); note: % is set by controls: 0 for no effect and ±100 for the full control effect; nearly all actives have a fitted effect of over 60% in size
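A549 ARE_Fluc cells (5000/well, 5% FBS OPTI-MEM) pre-incubated 2 h, then treated with compounds 18-24 h at 37C/5% CO2 in concentration-response. CellTiter-Fluor viability read first; BugLite luciferase luminescence after 15 min at room temperature gives Nrf2 activity.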
Active calls of the source: *. Unless noted, calls come from the whole dose curve; as a rule, active = well fitted curve in the direction sought with a large enough effect; inconclusive = small, poorly fitted or top-dose-only effect, or another doubt; inactive = no such curve, though single readings can be large; an effect the other way counts as inactive or inconclusive. Potency is the fitted concentration of half-maximal effect.

NS(=O)(=O)c1ccc(NC(=O)COC(=O)C2(c3ccccc3F)CCCC2)cc1 was read as Pin1 inh inconclusive, Nrf2 activator 0%, A549 viability inconclusive and Nrf2 inh 21µM*.
COc1cccc(C(=O)Nc2cccc(-c3nc4ncccc4o3)c2C)c1 was read as Pin1 inh -2%, Nrf2 activator -1%, A549 viability -3% and Nrf2 inh inconclusive.
For CCOc1ccc(NC(=O)c2c(NC(=O)c3ccncc3)sc3c2CCC(C(C)(C)C)C3)cc1 (stereo not given) the results were Pin1 inh -7%, Nrf2 activator 0%, A549 viability -1% and Nrf2 inh 11%.
For O=C(Nc1ccc(Cl)c(S(=O)(=O)N2CCOCC2)c1)C1CCCC1 the results were Pin1 inh 2%, Nrf2 activator 1%, A549 viability -3% and Nrf2 inh 23µM*.
Screening N#Cc1ccc(CN2CCN(C(=O)CNC(=O)Cc3cccc4ccccc34)CC2)cc1 returned Pin1 inh -2%, Nrf2 activator 0%, A549 viability -14% and Nrf2 inh 5.8µM*.
O=C(O)c1ccccc1C(=O)Nc1ccc(Oc2cccc3ccccc23)cc1 was read as Pin1 inh 0%, Nrf2 activator -2%, A549 viability -10% and Nrf2 inh 21µM*.
CCCCCCc1nc2ccccc2c(=O)n1NC(=O)c1c(O)c2c(n(CC(C)C)c1=O)CCCC2 was read as Pin1 inh -6%, Nrf2 activator 0%, A549 viability inconclusive and Nrf2 inh 21µM*.
Cc1[nH]c2ccc(C(=O)N3CCN(c4ccccc4F)CC3)cc2c1C was read as Pin1 inh 4%, Nrf2 activator 0%, A549 viability -1% and Nrf2 inh 13%.
For Cc1cc2c(s1)c1cnn(Cc3ccc(F)c(F)c3)c(=O)c1n2C the results were Pin1 inh inconclusive, A549 viability -2% and Nrf2 inh 13%.
For CC(=O)Nc1ccc(S(=O)(=O)Nc2ccc(C)c([N+](=O)[O-])c2)cc1 the results were Pin1 inh -2%, Nrf2 activator 0%, A549 viability -8% and Nrf2 inh 26µM*.
For O=C(Nc1ccccc1)c1ccc(S(=O)(=O)NCc2cccnc2)cc1 the results were Pin1 inh -9%, Nrf2 activator 0%, A549 viability 0% and Nrf2 inh 13µM*.
Cc1cc(C)cc(OCC(=O)Nc2ccc(-c3nc4ccccc4o3)cc2)c1 was read as Pin1 inh inconclusive, Nrf2 activator 0%, A549 viability -8% and Nrf2 inh inconclusive.
For Cc1cc(C)n2nc(-c3ccccc3)cc2n1 the results were Pin1 inh 0%, Nrf2 activator 8.9µM*, A549 viability 9% and Nrf2 inh inconclusive.
`Cn1c(=O)c2c(-c3ccc(Cl)cc3)n(Cc3ccccc3)cc2n(C)c1=O` gave Pin1 inh 6%, Nrf2 activator 0%, A549 viability -17% and Nrf2 inh inconclusive.
`CN(C)c1ccc(/C=C2\CCC/C(=C\c3ccccc3)C2=O)cc1` gave Pin1 inh inconclusive, Nrf2 activator 0%, A549 viability -14% and Nrf2 inh 5%.
For O=C(Nc1nc(-c2cccs2)cs1)c1ccco1 the results were Pin1 inh 11%, Nrf2 activator 13µM*, A549 viability 6% and Nrf2 inh inconclusive.
Screening CCc1ccc(NC(=O)c2cnc(N3CCN(c4ccccn4)CC3)c3ccccc23)cc1 returned Pin1 inh 1%, Nrf2 activator 0%, A549 viability inconclusive and Nrf2 inh 12µM*.
Screening COC(=O)c1c(NC(=O)c2ccccc2)sc(C(N)=O)c1C returned Pin1 inh 13%, Nrf2 activator 1µM*, A549 viability -6% and Nrf2 inh inconclusive.
`Cc1ccc(S(=O)(=O)NCC2CCCO2)cc1` (stereo not given) gave Pin1 inh -2%, Nrf2 activator 3%, A549 viability 11% and Nrf2 inh 26%.
Screening Cc1ccc(-c2csc(NC(=O)c3cccc(C)c3)c2C(=O)O)cc1 returned Pin1 inh 2%, Nrf2 activator -1%, A549 viability -18% and Nrf2 inh 7.3µM*.
`CCOC(=O)c1ccc(N2C(=O)c3n[nH]c(-c4cccs4)c3C2c2cccc(OC)c2)cc1` (stereo not given) gave Pin1 inh 14%, Nrf2 activator -2%, A549 viability inconclusive and Nrf2 inh 21µM*.
Screening CC1C/C(=C/c2ccccn2)C(=O)/C(=C/c2ccccn2)C1 (stereo not given) returned Pin1 inh -5%, Nrf2 activator -1%, A549 viability inconclusive and Nrf2 inh 16µM*.
For CCN(CC(=O)Nc1ccccc1C(F)(F)F)C(=O)c1ccc2[nH]c3c(c2c1)CC(C)CC3 (stereo not given) the results were Pin1 inh inconclusive, Nrf2 activator 2%, A549 viability inconclusive and Nrf2 inh 26µM*.
For COc1cc(OC)c(NC(=O)CCc2nc(C3=CCN(Cc4cccc(Cl)c4)CC3)no2)cc1Cl the results were Pin1 inh 45%, Nrf2 activator 5% and A549 viability inconclusive.
For COc1ccc(NC(=S)NC(NC(=O)c2ccccc2Cl)C(Cl)(Cl)Cl)c([N+](=O)[O-])c1 (stereo not given) the results were Pin1 inh -2%, Nrf2 activator -1%, A549 viability inconclusive and Nrf2 inh inconclusive.
`Cc1ccccc1Nc1cc2ccccc2c(=O)[nH]1` gave Pin1 inh inconclusive, Nrf2 activator -1%, A549 viability 16µM* and Nrf2 inh inconclusive.
Screening CCc1ccc(C(=O)Cn2ncc(Cl)c(Cl)c2=O)cc1 returned Pin1 inh -6%, Nrf2 activator 10µM*, A549 viability 3% and Nrf2 inh -14%.
Screening O=C(NNC(=O)C12CC3CC(CC(C3)C1)C2)c1cccc([N+](=O)[O-])c1 returned Pin1 inh 0%, Nrf2 activator 10µM*, A549 viability -5% and Nrf2 inh -9%.
Screening CCOC(=O)c1ccc(NC(=O)CCn2c(=O)c3cccn3c3cccnc32)cc1 returned Pin1 inh 24%, Nrf2 activator 22%, A549 viability 12% and Nrf2 inh inconclusive.
COc1ccc(C2=Nn3c(nnc3-c3ccc(OC)c(OC)c3)SC2)cc1 was read as Pin1 inh -7%, A549 viability -8% and Nrf2 inh 1%.
Screening COc1ccc(CNC(=O)C2=CC(c3ccc(OC)c(OC)c3)=NS(=O)(=O)N2C)cc1 returned Pin1 inh 4%, Nrf2 activator 0%, A549 viability -12% and Nrf2 inh -3%.
`Cn1nc(C(F)(F)F)c2cc(C(=O)O)sc21` gave Pin1 inh -12%, Nrf2 activator 0%, A549 viability 2% and Nrf2 inh 4%.
`Cc1cccn2c(=O)c3cc(C(=O)NCCN4CCOCC4)c(=N)n(CCN4CCOCC4)c3nc12` gave Pin1 inh 6%, Nrf2 activator 4%, A549 viability -15% and Nrf2 inh 5%.
Oc1ccc(/C=N\Nc2nncc(-c3ccccc3)n2)cc1 was read as Pin1 inh inconclusive, Nrf2 activator 7.1µM*, A549 viability -14% and Nrf2 inh inconclusive.
Cc1ccc(S(=O)(=O)N(C)c2ccc(C(=O)Nc3cccc(C)n3)cc2)cc1 was read as Pin1 inh 1%, Nrf2 activator 0%, A549 viability -8% and Nrf2 inh inconclusive.
